# PubChem BioAssay AID686978 (National Center for Advancing Translational Sciences (NCATS), 2013)
# Hit rate of the full screen: of about 420,000 compounds, about 64,000 (15%) were called active. About 27% were inconclusive and are not listed. Calls come from the whole dose curve; as a rule, active = well fitted inhibition curve with a large enough effect; inconclusive = small, poorly fitted or top-dose-only effect; inactive = flat fitted curve, though single readings scatter. Only a sample is shown. A call without a number means that no potency is given here.
# Test: qHTS for Inhibitors of human tyrosyl-DNA phosphodiesterase 1 (TDP1): qHTS in cells in absence of CPT; note: nearly all actives have a fitted effect of over 55% in size
# Settings: DT40 Tdp1-/- hTDP1 cells, no CPT, ATP luminescence, 48 h; activity change, negative = growth inhibition: at 46.2 µM (top of the series)
# Method in brief: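 Growth kinetics read by CellTiter-Glo luminescence after ≥48 hr at 37 °C. Cells: DT40 Tdp1-/- stably carrying human TDP1, 400 per well, compound exposure in the absence of CPT (DMSO vehicle).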
# Potency is the fitted concentration of half-maximal effect.
row,SMILES,Potency
1,CC1CCN(S(=O)(=O)c2nnc(NC(=O)COc3ccccc3F)s2)CC1,inactive
2,Cc1cc(NC(=O)CS(=O)(=O)c2cn(C)c3ccccc23)no1,inactive
3,CCOc1ncccc1C(=O)NCCc1ccc(OC)cc1,20.6 µM (active)
4,Cc1ccc(C(=O)N/C(=C/c2cccs2)C(=O)N2CCCCC2)cc1,inactive
5,CC(CNC(=O)c1ccc(Br)o1)NC(=O)c1ccc(Br)o1 (configuration not stated),4.61 µM (active)
6,O=C(CNC(=O)[C@@H]1Cc2ccccc2CN1)NC1CCCCC1,inactive
7,CCN(CC(=O)Nc1ccc(NC(C)=O)cc1)C(=O)CSC(=S)N1CCCC1,7.31 µM (active)
8,Fc1ccc2nc(N3CCCCC3)sc2c1,inactive
9,C=CCOc1ccc(/C=C/C(=O)OCC(=O)NC2CCCCCC2)cc1,inactive
10,NS(=O)(=O)c1ccc(N2C(=O)C3C4CC(C(Br)C4Br)C3C2=O)cc1 (configuration not stated),inactive
11,CCCNC(=O)C1(C)CCN(C(=O)c2ccc(F)cc2Cl)C1 (configuration not stated),inactive
12,CC1CCCN(Cc2c(O)ccc3c(=O)c(Oc4ccc(C(C)(C)C)cc4)c(C(F)(F)F)oc23)C1 (configuration not stated),inactive
13,C=CCNC(=O)c1ccc2c3n(nc2c1)-c1ccc(C)cc1CO3,18.4 µM (active)
14,CC(=O)Nc1ccc(S(=O)(=O)NC2(C(F)(F)F)C(=O)NC(C)=C2C#N)cc1 (configuration not stated),inactive
15,COc1ccc(-c2csc3ncnc(N4CCN(S(=O)(=O)c5ccccc5C#N)CC4)c23)cc1,16.4 µM (active)
16,Cc1ccc2nc(-c3ccc(Br)cc3)cn2c1,inactive
17,COc1ccc(C(=O)OCC(=O)NCC2CCCCC2)cc1S(=O)(=O)N1CCCc2ccccc21,inactive
18,COC(=O)[C@@H]1C[C@@]2(O)[C@H](O)[C@H](O)[C@H](O)C[C@H]2N1Cc1ccc(C)s1,inactive
19,O=C(COC(=O)c1c(Cl)cccc1Cl)Nc1cccc(S(=O)(=O)NC2=NCCCCC2)c1,inactive
20,Cc1ccsc1C(=O)NCCc1ccco1,inactive
21,CSCC(=O)N1CCCC(C(=O)c2cc(F)ccc2F)C1 (configuration not stated),inactive
22,CCN1CCN(Cc2c(O)ccc3c(=O)c(-c4ccc(OC)c(OC)c4)c(C(F)(F)F)oc23)CC1,inactive
23,Cc1cc(C)n(CCNC(=O)CC2C(=O)NCCN2Cc2ccc(C)o2)n1 (configuration not stated),inactive

row,SMILES,Potency
1,O=C(COc1nsnc1N1CCOCC1)Nc1ccccc1Cl,inactive
2,CC(=O)C1=C(O)C(=O)N(c2ccc(Br)cc2)C1c1ccc([N+](=O)[O-])cc1 (configuration not stated),inactive
3,CN1CCC(=O)N([C@H](CO)Cc2ccccc2)CC1,inactive
4,COCC(C)N=CC1=C(O)CC(C)(C)CC1=O (configuration not stated),inactive
5,c1ccc(C(=NNc2nc3ccccc3s2)c2ccccn2)cc1,0.13 µM (active)
6,O=C(COC(=O)CSc1ccccc1)Nc1ccc(F)cc1F,inactive
7,CC1CCCCN1S(=O)(=O)c1ccc(C(=O)Nc2nnc(-c3cccs3)o2)cc1 (configuration not stated),5.8 µM (active)
8,COc1ccc(CC(=O)Nc2ccc(-c3nnc(-c4ccc(C)cc4)o3)cc2)cc1,inactive
9,O=C(O)Cc1ccc(NC(=O)Nc2cccc3ccccc23)cc1,inactive
10,COc1ccc(S(=O)(=O)N2CCC(C(=O)N3CCc4ccccc4C3)CC2)cc1OC,29.1 µM (active)
11,Cc1noc(C)c1S(=O)(=O)N(CC(=O)Nc1ccc2c(c1)OCCO2)c1ccc(C(C)C)cc1,14.6 µM (active)
12,CCCCN(C(=O)/C=C/c1ccco1)c1c(N)n(CC(C)C)c(=O)[nH]c1=O,inactive
13,COc1cc(C(=O)NCC2(c3ccccc3)CCCC2)ccc1OC(C)C,10.3 µM (active)
14,Nc1ccc(-n2nncc2-c2ccco2)cc1,inactive
15,CCCCc1nc(NCc2ccccc2)c(C#N)c2c1CCCC2,inactive
16,CN(C)c1ccc(/C=C/c2sc3ccccc3[n+]2CCCCBr)cc1,0.316 µM (active)
17,Cc1nc2ccc(NC(=S)N3CCC(C)CC3)cc2nc1C,inactive
18,CCc1ccccc1NC(=O)NCCN1CCCCC1,inactive
19,O=C(O)C1C2C=CC(O2)C1C(=O)NCCc1cccc(Cl)c1 (configuration not stated),inactive
20,CC1(C)Cc2nc3sc4c(SCC(=O)NC(c5ccccc5)c5ccccc5)ncnc4c3cc2CO1,8.2 µM (active)
21,CCCn1nnnc1NCc1ccc(OC)cc1,inactive
22,O=C(COc1cc2oc(=O)c3c(c2cc1Cl)CCC3)NCCCN1CCOCC1,inactive
23,O=C(NCC(=O)N1CCC2(CC1)NCCc1[nH]cnc12)c1ccc(Br)cc1,inactive

row,SMILES,Potency
1,CC(=O)Nc1ccc(S(=O)(=O)N2CCN(S(=O)(=O)c3cccs3)CC2)cc1,inactive
2,O=c1oc2cc(O)ccc2cc1-c1ccc(F)cc1,14.6 µM (active)
3,COc1ccccc1C(=O)Nc1ccc(OCc2nnc3c4ccccc4c(C)nn23)cc1,13 µM (active)
4,Cc1ccc2oc(=O)c3cnn(CC(=O)N4CCCCCC4)c3c2c1,inactive
5,Fc1cccc(/C=N\N=C/c2cccc(F)c2)c1,inactive
6,COC(=O)NNC1=CC(=O)CC(C)(C)C1,inactive
7,O=C(CN1CCN(S(=O)(=O)c2ccc(Cl)s2)CC1)N1CCCCC1,inactive
8,CC(=O)c1ccc(OCC(O)CN2CCN(S(=O)(=O)c3cccc(Br)c3)CC2)cc1 (configuration not stated),inactive
9,COc1cccc(CCNC(=O)COc2cccc3c2OC(C)(C)C3)c1,inactive
10,O=C(C1CCCO1)N1CCN(C(=O)C23CC4CC(CC(C4)C2)C3)CC1 (configuration not stated),inactive
11,CC(C)c1c(C(=O)N/N=C/c2ccccc2C(=O)O)nnn1-c1nonc1N,inactive
12,CC(=O)c1ccc(Nc2nc(C(N)c3ccccc3Cl)cs2)cc1 (configuration not stated),11.6 µM (active)
13,NS(=O)(=O)c1cccc(NC(=O)CN2CCCc3ccccc32)c1,inactive
14,CCCNC(=S)N1CCC(NC(=O)c2ccc(OC)cc2)CC1,inactive
15,COc1ccc(C(O)(C2CCCCC2)C(CN2CCCC2)c2ccccc2)cc1 (configuration not stated),18.4 µM (active)
16,CN(C)S(=O)(=O)c1ccc(NC(=O)N2CCOCC2)cc1,inactive
17,CCn1c(N)c(Br)c(=O)[nH]c1=O,inactive
18,Cc1cc(O)c(C(c2ccccc2)N2CCN(c3ccccc3F)CC2)c(=O)n1Cc1ccco1 (configuration not stated),inactive
19,Cc1cccc(N(C(=O)c2ccc(CN3CCOCC3)o2)C(C(=O)NC2CCCCC2)c2ccc(F)cc2)c1 (configuration not stated),inactive
20,O=C(CC[C@H]1O[C@@H](n2ccc(=O)[nH]c2=O)[C@H](O)[C@@H]1O)N[C@H](Cc1ccccc1)C(=O)NCc1ccco1,inactive
21,CCn1nc(C)c(NC(=O)/C=C/c2ccc(OC)c(COc3ccc(Br)cc3)c2)c1C,20.6 µM (active)
22,CSc1nc2ccccc2cc1/C=C(\C#N)c1ccc(Cl)cc1Cl,inactive
23,NC1=C([N+](=O)[O-])C(c2ccccc2)C2=C(CCCC2=O)O1 (configuration not stated),inactive

row,SMILES,Potency
1,CCOc1ccc(C(C)=O)cc1COC(=O)CNC(=O)c1cccs1,inactive
2,O=C(O)C1CCN(C(=O)OCc2ccccc2)CC1,inactive
3,CCc1nonc1NC(=O)c1oc2ccc(Cl)cc2c1C,inactive
4,Nc1nc(SCCOc2ccccc2)n[nH]1,inactive
5,O=C(O)C1=CCCN(CCON=C(c2ccccc2)c2ccccc2)C1,inactive
6,CCOC(=O)N1CCN(C(=O)c2ccccc2SCC(=O)NCC2CCCCC2)CC1,inactive
7,CC(=O)N1CCN(S(=O)(=O)c2c(F)cc(F)c(Cl)c2F)CC1,inactive
8,O=C(CNS(=O)(=O)c1ccccc1)N1CCN(C(=O)c2ccco2)CC1,inactive
9,FC(F)(F)c1cc(C(F)(F)F)c2ccc(N3CCN(c4ccccc4)CC3)nc2n1,inactive
10,Cc1ccc(S(=O)(=O)N2CCN(C(=O)COC(=O)c3c(C)noc3C)CC2)c(C)c1,inactive
11,Cc1cc(NC(=O)CSCc2nc(-c3cccc(Cl)c3)oc2C)no1,inactive
12,COCCNC(=O)CN1C(=O)CSc2ncccc21,inactive
13,CC(=O)c1ccc(OCCN2CCOCC2)cc1,inactive
14,CCC(C)NC(=O)/C=C/c1ccc(S(=O)(=O)NCc2ccco2)cc1 (configuration not stated),inactive
15,C=CCOc1ccc(Cl)cc1CNCCCN1CCOCC1,inactive
16,Cc1nn(C)cc1S(=O)(=O)N1CCN(c2ccc(F)cc2)CC1,inactive
17,CCOc1cc(N2CCOCC2)c(OCC)cc1NC(=O)c1ccc(C)s1,2.06 µM (active)
18,CC(=O)N1CCN(C(=O)Nc2cccc(C(F)(F)F)c2)CC1,inactive
19,CNC(=O)C1CC(=O)N(c2ccc(OCC(=O)Nc3ccccc3C)cc2)C1 (configuration not stated),inactive
20,Nc1cccc2c1C(=O)N(Cc1nnc(-c3ccccc3Br)o1)C2=O,inactive
21,O=C(CSc1nc(=O)n(Cc2cccnc2)c2c1CCC2)Nc1ccc(F)cc1F,inactive
22,O=C(NCCC1CCCCN1S(=O)(=O)c1cccs1)C(=O)Nc1ccc(F)cc1F (configuration not stated),2.59 µM (active)
23,O=C(Cc1ccccc1)Nc1ccc(C(=O)Nc2ccccc2C(=O)O)cc1,inactive

row,SMILES,Potency
1,Cc1ccc(CNC(=O)CSc2c(C)cnc3c2c(=O)n(C)c(=O)n3C)cc1,inactive
2,CCN(CC)c1cc(NC2CCCCC2)c2c3c(onc13)-c1ccccc1C2=O,18.4 µM (active)
3,C=C(C)Cn1c(N2CCN(CC)CC2)nc2c1c(=O)[nH]c(=O)n2C,inactive
4,CCNCCCNCCCNCCCNCC,3.76 µM (active)
5,CN(c1ccccc1)S(=O)(=O)c1cccc(NC(=O)Cc2ccc(Cl)cc2)c1,23.1 µM (active)
6,Cc1cc(Oc2ccccc2)nc(N2CCOCC2)n1,inactive
7,Cc1cccc(OCC(=O)NCCNC(=O)c2cccnc2)c1,inactive
8,CCc1ccccc1NC(=S)Nc1cc(OC)c(NC(=O)C(C)C)cc1OC,inactive
9,CCOC(=O)/C=c1\s/c(=C\c2ccc(C#N)cc2)c(=O)n1CC(=O)Nc1cccc(C)c1C,5.17 µM (active)
10,NS(=O)(=O)c1ccc(NC(=O)COC(=O)c2cc3ccccc3oc2=O)cc1,inactive
11,CCc1ccccc1NC(=O)Cc1cn(C)c2ccccc12,inactive
12,C#CCOCCOCCOCCNc1nc(N2CCN(C(=O)[C@H](Cc3ccc(O)cc3)n3cc(C(N)CC(C)C)nn3)CC2)nc(N2CCN(C(=O)[C@H](CCC(=O)O)n3cc(C(N)[C@H](C)CC)nn3)CC2)n1 (some centres not stated),inactive
13,C/C(CC(=O)N1CCN(C=O)CC1)=N\NC(=O)c1ccc(Br)cc1,inactive
14,COC1=NC2=NCCN2C(OC)=N1,inactive
15,C=CCc1cccc2cc(C(=O)NC3CCCC3)c(=O)oc12,inactive
16,Cc1ccc2c(=O)c(C(=O)c3ccc(F)cc3)cn(CC(=O)NC3CCCCC3)c2n1,inactive
17,Cc1ccc(-c2nnc(SCC(=O)N/N=C/c3cccs3)n2-c2ccc(C)cc2)cc1,14.6 µM (active)
18,CC(C)c1cc(CN2CCOCC2)cc(C(C)C)c1O,inactive
19,CC(C)c1ccc(NC(=O)C2CCN(c3nc(-c4ccc(C(C)C)cc4)no3)CC2)cc1,13 µM (active)
20,Nn1c(SCC(=O)NC2CCCC2)nnc1-c1ccccc1F,inactive
